Test results from PubChem BioAssay.
Results filed as inconclusive are left out. Calls of active or inactive are those of the source. Unless noted, no cut-off is given here; in the data, nearly all actives have AC50 up to about 26 µM.

Legend:
[1] = tested on: Aerobactin synthetase IucA (Klebsiella pneumoniae); assay: inhibition of K. pneumoniae IucA enzyme – biochemical, Tocris library, absorbance (AID 1345561; call rule not given here;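 note: 100% = enzyme without compound and 0% = no enzyme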); settings: purified IucA enzyme assay, absorbance (OD) read-out; stronger effect = lower value;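 tested at 8 µM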
[2] = viability loss with induced miR-34 in A549 – imaging, A549 dox-inducible miR-34, nuclei and caspase counts, primary screen (AID 1347080;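 active = compounds whose cell count with miR-34 switched on is under 0.7 times the count with it off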); settings: A549 miR-34 inducible, Hoechst nuclei count, 48 h
[3] = galactose survival enhancers in mitochondrial complex I cybrids – cell-based, galactose medium, ATP luminescence, primary screen (AID 1645843;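 active = z-score of at least 1.8 in each of two replicates, scored against plate mean and spread of sample wells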;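 note: positive z means more ATP and so rescue of galactose-driven cybrid death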); settings: complex I mutant cybrid cells, 72 h, stronger effect = higher value
[4] = P. berghei load reduction in hepatocytes – cell-based, HepG2, luciferase luminescence, HepG2 viability, primary screen (AID 624349; in the data active = parasite load remaining mostly below about 12%, no sharp cut-off; inactive = mostly above about 10%;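 note: 100% = mean of DMSO negative control wells on the same plate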); settings: P. berghei liver stage in HepG2, luciferase luminescence, concentration not given here; parasite load remaining: stronger effect = lower value; viability: measured here: HepG2 viability without parasites
[5] = viability loss in pontine glioma line – cell-based, SU-DIPG-XVII, MIPE5.0, CellTiter-Glo, qHTS, dose response (AID 1347060); settings: CellTiter-Glo ATP luminescence;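 for AC50: cells exposed to compound for 48 hours before viability readout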
[6] = viability loss in pontine glioma line – cell-based, SU-DIPG-XIII, MIPE4.0, CellTiter-Glo, qHTS, dose response (AID 1347061; cut-off not given, nearly all actives have AC50 up to about 37 µM;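 note: cells exposed to compound for 48 hours before readout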); settings: CellTiter-Glo ATP luminescence
[7] = viability loss in pontine glioma line – cell-based, JHH-DIPG-1, MIPE4.0, CellTiter-Glo, qHTS, dose response (AID 1347062; cut-off not given, nearly all actives have AC50 up to about 27 µM;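 for AC50: cells exposed to compound for two days before readout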); settings: JHH-DIPG-1 viability, CellTiter-Glo ATP luminescence
[8] = viability loss in pontine glioma line – cell-based, SU-DIPG-IV, MIPE4.0, CellTiter-Glo, qHTS, dose response (AID 1347063; cut-off not given, nearly all actives have AC50 up to about 30 µM;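 note: compound exposure lasted 48 hours before the viability readout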); settings: CellTiter-Glo ATP luminescence
[9] = viability loss in pontine glioma line – cell-based, SU-DIPG-XIII, MIPE5.0, CellTiter-Glo, qHTS, dose response (AID 1347064; cut-off not given, nearly all actives have AC50 up to about 23 µM;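 for AC50: cells exposed to compound for 48 hours before the viability read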); settings: CellTiter-Glo ATP luminescence
[10] = viability loss in pontine glioma line – cell-based, SU-DIPG-XXV, MIPE5.0, CellTiter-Glo, qHTS, dose response (AID 1347065); settings: CellTiter-Glo ATP luminescence;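 note: cells exposed to compound for 48 hours before ATP readout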
[11] = growth inhibition of DIPG cells – cell-based, MIPE4.0 library, CellTiter-Glo luminescence, qHTS (AID 1347066; cut-off not given, nearly all actives have AC50 up to about 30 µM;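 note: cells exposed to compound for 48 hours before readout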); settings: SU-DIPG-VI viability, CellTiter-Glo ATP luminescence
[12] = JHH-DIPG-1 glioma cell viability, MIPE5.0 library, CellTiter-Glo luminescence, qHTS (AID 1347067); settings: JHH-DIPG-1 glioma viability, CellTiter-Glo ATP luminescence;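 note: cells exposed to compound for 48 hours before readout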
[13] = growth inhibition of DIPG cells – cell-based, MIPE5.0 library, qHTS (AID 1347068; cut-off not given, nearly all actives have IC50 up to about 30 µM;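 for IC50: cells exposed to compound for 48 hours before viability readout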); settings: SU-DIPG-XXV viability
[14] = stronger effect = lower value, cell number ratio, induced over uninduced
[15] = measured here: relative caspase fold change +Dox/-Dox
[16] = measured here: total cells with miR-34 induction, stronger effect = lower value
[17] = measured here: total cells without miR-34 induction

O=C1NN(C(=O)Nc2ccc(Br)cc2)[C@@H](c2ccccc2)[C@@H]1c1ccccc1
inactive: remaining activity [1] 127% | fold change [2, 14] 0.887 | z-score [3] 0.225
10300: cell count [2, 17]
9100: cell count [2, 16]
0.737: fold change [2, 15]

Nc1ccc(-c2cccc3c(=O)cc(N4CCOCC4)oc23)cc1
3870: cell count [2, 16]
active: z-score [3] 4.44
1.45: fold change [2, 15]
83.4%: viability [4]
inactive: parasite load remaining [4] 43.6% | remaining activity [1] 104% | fold change [2, 14] 0.901
4300: cell count [2, 17]

COc1cc2ncnc(Nc3ccc(Oc4ccccc4)cc3)c2cc1OC
inactive: parasite load remaining [4] 30.7% | remaining activity [1] 104% | fold change [2, 14] 0.963 | z-score [3] 0.48
67.6%: viability [4]
8700: cell count [2, 16]
9040: cell count [2, 17]
1.11: fold change [2, 15]

COc1cc(C)c(Sc2cnc(NC(=O)c3ccc(CNC(C)C(C)(C)C)cc3)s2)cc1C(=O)N1CCN(C(C)=O)CC1 (configuration not stated)
active: AC50 [5] 10500 nM | AC50 [6] 16600 nM | AC50 [7] 20900 nM | AC50 [8] 7430 nM | AC50 [9] 6610 nM | AC50 [10] 4170 nM | AC50 [11] 18700 nM

CCOC(=O)C12CC1/C(=N\O)c1ccccc1O2 (configuration not stated)
8510: cell count [2, 16]
inactive: remaining activity [1] 109% | fold change [2, 14] 0.923 | z-score [3] -0.07
9220: cell count [2, 17]
1.17: fold change [2, 15]

OCCCNc1cc(-c2ccnc(Nc3cccc(Cl)c3)n2)ccn1
inactive: outcome [11]
active: AC50 [5] 132 nM | AC50 [6] 148 nM | AC50 [7] 148 nM | AC50 [8] 52.6 nM | AC50 [9] 83.3 nM | AC50 [10] 132 nM | AC50 [12] 118 nM | IC50 [13] 148 nM

CC(C)(C)C[C@H]1N[C@@H](C(=O)NC2CCC(O)CC2)[C@H](c2cccc(Cl)c2F)[C@@]12C(=O)Nc1cc(Cl)ccc12 (some centres not stated)
active: AC50 [5] 23500 nM

O=C1NC(=O)/C(=C/c2ccc3nccc(-c4ccncc4)c3c2)S1
active: AC50 [5] 1180 nM | AC50 [6] 743 nM | AC50 [7] 1050 nM | AC50 [8] 83.3 nM | AC50 [9] 1480 nM | AC50 [10] 468 nM | AC50 [11] 264 nM | AC50 [12] 1480 nM | IC50 [13] 1320 nM

Nc1nc(-c2nn(Cc3ccccc3F)c3ncccc23)nc(N)c1N1CCOCC1
inactive: outcome [5] | outcome [6] | outcome [7] | outcome [8] | outcome [9] | outcome [10] | outcome [11] | outcome [12] | outcome [13]

COc1cc(C(=O)NC(N)=Nc2ccc(C)c(NC(=O)c3ccc(-c4ccccc4)cc3)c2)cc(OC)c1OC
active: AC50 [5] 16600 nM

COc1ccc(OC)c2c(=S)c3ccccc3[nH]c12
8120: cell count [2, 16]
8480: cell count [2, 17]
149%: viability [4]
1.3: fold change [2, 15]
inactive: parasite load remaining [4] 32.4% | remaining activity [1] 86.6% | fold change [2, 14] 0.958 | z-score [3] 0.325

CCOc1cc2c(c(F)c1OCC)C(=N)N(CC(=O)c1cc(N3CCOCC3)c(OC)c(C(C)(C)C)c1)C2
active: AC50 [5] 26300 nM | AC50 [6] 2350 nM | AC50 [7] 23500 nM | AC50 [8] 16600 nM | AC50 [9] 29500 nM | AC50 [10] 23500 nM | AC50 [11] 16600 nM | AC50 [12] 20900 nM

COc1cc(O)c2c(c1)C1OC1C[C@H](O)[C@H](O)C(=O)/C=C\C[C@H](C)OC2=O (some centres not stated)
active: AC50 [5] 661 nM | AC50 [6] 662 nM | AC50 [7] 5900 nM | AC50 [8] 4180 nM | AC50 [9] 661 nM | AC50 [10] 934 nM | AC50 [11] 13200 nM | AC50 [12] 4170 nM | IC50 [13] 18600 nM

NCC(=O)Nc1cncc(-c2nn3c(=O)cc(N4CCNCC4)nc3s2)c1
inactive: outcome [5]

O=C(c1ccc(F)c(F)c1Nc1ccc(I)cc1F)N1CC(O)([C@@H]2CCCCN2)C1
active: AC50 [5] 332 nM | AC50 [6] 418 nM | AC50 [7] 332 nM | AC50 [8] 5900 nM | AC50 [9] 372 nM | AC50 [10] 525 nM

Cc1c(CN2CCN(C(=O)[C@H](C)O)CC2)sc2c(N3CCOCC3)nc(-c3cnc(N)nc3)nc12
active: AC50 [5] 590 nM | AC50 [6] 1870 nM | AC50 [7] 1870 nM | AC50 [8] 41.8 nM | AC50 [9] 590 nM | AC50 [10] 209 nM | AC50 [11] 935 nM | AC50 [12] 372 nM | IC50 [13] 934 nM

Cc1ccc(NC2=CC(=O)c3sc(C)nc3C2=O)cc1
inactive: parasite load remaining [4] 21% | remaining activity [1] 117% | fold change [2, 14] 0.814 | z-score [3] -0.705
105%: viability [4]
1300: cell count [2, 17]
1060: cell count [2, 16]
0.845: fold change [2, 15]

N#CNC(=NCCCCCCOc1ccc(Cl)cc1)Nc1ccncc1
active: AC50 [5] 29.5 nM | AC50 [6] 4.69 nM | AC50 [7] 1.32 nM | AC50 [8] 4.69 nM | AC50 [9] 8.33 nM | AC50 [10] 13.2 nM | AC50 [11] 5.26 nM | AC50 [12] 14.8 nM

C=CCNc1c(O)cc2c(O)c1C[C@@H](C)C[C@H](OC)[C@H](O)[C@@H](C)/C=C(/C)[C@H](OC(N)=O)[C@@H](OC)/C=C\C=C(\C)C(=O)N2
active: AC50 [5] 525 nM | AC50 [6] 1050 nM | AC50 [7] 332 nM | AC50 [8] 148 nM | AC50 [9] 1660 nM | AC50 [10] 3720 nM | AC50 [11] 14800 nM | AC50 [12] 468 nM

CC(C)(O)[C@H]1CC[C@@](C)([C@H]2[C@@H](O)C[C@@]3(C)[C@@H]4C[C@H](O[C@@H]5O[C@H](CO)[C@@H](O)[C@H](O)[C@H]5O)[C@H]5C(C)(C)[C@@H](O[C@@H]6OC[C@@H](O)[C@H](O)[C@H]6O)CC[C@@]56C[C@@]46CC[C@]23C)O1
inactive: outcome [5] | outcome [6] | outcome [7] | outcome [8] | outcome [9] | outcome [10] | outcome [11] | outcome [12] | outcome [13]

CN(C(=O)CNC(=O)/C=C/c1cccc(Cl)c1)C1CCS(=O)(=O)CC1
active: AC50 [5] 1050 nM

CCCCC(=O)OCC(=O)[C@]1(O)Cc2c(O)c3c(c(O)c2[C@@H](O[C@H]2C[C@H](NC(=O)C(F)(F)F)[C@H](O)[C@H](C)O2)C1)C(=O)c1c(OC)cccc1C3=O
active: AC50 [5] 1660 nM

COc1ccc(Nc2cc(-c3cnc(N)nc3)nc(N3CCOCC3)n2)cn1
active: AC50 [5] 2950 nM | AC50 [6] 18700 nM | AC50 [7] 5900 nM | AC50 [8] 4690 nM | AC50 [9] 1660 nM | AC50 [10] 1320 nM | AC50 [11] 4180 nM
